In PubChem BioAssay (EPA / NIEHS):
Activity calls are given as the source filed them. The calls were made as follows: active = hit-call score of the fitted dose curve at least 0.9, where 1 is the maximum; inactive = score below 0.9.

What was measured:
Conditions in all cases: mRNA level, 48 h; actives raise or lower the signal
[1] = read-out: HGF (gene 3082); experiment: LTEA_HepaRG_HGF: Life Technologies and Expression Analysis (LTEA) Assay for Hepatocyte Growth Facto (HGF) using HepaRG (AID 2283505)
Procedure, shortened: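 HepaRG, 48 h dosing, 8-pt half-log series from 100 uM in 0.5% DMSO, duplicates. Readout: TaqMan qRT-PCR of HGF mRNA, housekeeping-normalized; bidirectional curve fit vs DMSO baseline.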

[2] = read-out: Insulin Like Growth Factor 1 (IGF1), IGF1 (gene 3479); experiment: LTEA_HepaRG_IGF1: Life Technologies and Expression Analysis (LTEA) Assay for Insulin Like Growth Factor 1 (IGF1) using HepaRG (AID 2283506)
Procedure, shortened: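 Differentiated human HepaRG cells were dosed for 48 h in serum-free induction medium with 0.5% DMSO, eight half-log concentrations up to 100 uM, in duplicate. IGF1 mRNA was quantified by qRT-PCR normalized to ACTB, GAPDH, POLR2A; bidirectional fitting versus DMSO.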

[3] = read-out: Intercellular Adhesion Molecule 1 (ICAM1), ICAM1 (gene 3383); experiment: LTEA_HepaRG_ICAM1: Life Technologies and Expression Analysis (LTEA) Assay for Intercellular Adhesion Molecule 1 (ICAM1) using HepaRG (AID 2283507)
Procedure, shortened: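 HepaRG, 48 h exposure, 8-pt half-log series from 100 uM, 0.5% DMSO vehicle, duplicates. Readout: TaqMan qRT-PCR mRNA, housekeeping-normalized (ACTB/GAPDH/POLR2A). Bidirectional curve fit vs DMSO baseline.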

[4] = read-out: Insulin-like growth factor-binding protein 1 (IGFBP1), IGFBP1 (gene 3484); experiment: LTEA_HepaRG_IGFBP1: Life Technologies and Expression Analysis (LTEA) Assay for Insulin-like growth factor-binding protein 1 (IGFBP1) using HepaRG (AID 2283508)
Procedure, shortened: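 qRT-PCR mRNA read-out (TaqMan, Fluidigm array), normalised to three housekeeping genes; HepaRG cells, 48 h exposure, 8-pt half-log series from 100 uM, 0.5% DMSO vehicle; bidirectional curve fit vs DMSO baseline.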

[5] = read-out: Interleukin 6 Receptor (IL6R), IL6R (gene 3570); experiment: LTEA_HepaRG_IL6R: Life Technologies and Expression Analysis (LTEA) Assay for Interleukin 6 Receptor (IL6R) using HepaRG (AID 2283510)
Procedure, shortened: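 Differentiated human HepaRG cells, plated 48 h then switched to serum-free induction medium, were dosed in duplicate for 48 h at eight half-log concentrations up to 100 uM in 0.5% DMSO. IL6R mRNA quantified by qRT-PCR, normalized to ACTB/GAPDH/POLR2A; bidirectional fit versus DMSO.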

[6] = read-out: Potassium channel subfamily K member 1 (KCNK1), KCNK1 (gene 3775); experiment: LTEA_HepaRG_KCNK1: Life Technologies and Expression Analysis (LTEA) Assay for Potassium channel subfamily K member 1 (KCNK1) using HepaRG (AID 2283511)
Procedure, shortened: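 Differentiated human HepaRG cells in serum-free induction medium were exposed in duplicate for 48 h to 8 half-log concentrations up to 100 uM in 0.5% DMSO. KCNK1 mRNA was measured by TaqMan qRT-PCR, normalized to ACTB, GAPDH and POLR2A, and fitted bidirectionally versus DMSO.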

[7] = read-out: Keratin 19 (KRT19), KRT19 (gene 3880); experiment: LTEA_HepaRG_KRT19: Life Technologies and Expression Analysis (LTEA) Assay for Keratin 19 (KRT19) using HepaRG (AID 2283512)
Procedure, shortened: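 HepaRG, 48 h chemical exposure, 8-pt half-log CRC from 100 uM, 0.5% DMSO vehicle, duplicates. Readout: TaqMan qRT-PCR of KRT19 mRNA, housekeeping-normalized (ACTB/GAPDH/POLR2A). Bidirectional fit vs DMSO baseline.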

[8] = read-out: JUN Transcription Factor, JUN (gene 3725); experiment: LTEA_HepaRG_JUN: Life Technologies and Expression Analysis (LTEA) Assay for JUN Transcription Factor using HepaRG (AID 2283513)
Procedure, shortened: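 Differentiated HepaRG cells were exposed to chemicals for 48 h in serum-free induction medium, 8 concentrations from 100 uM in half-log steps, 0.5% DMSO vehicle, in duplicate. JUN mRNA was quantified by TaqMan qRT-PCR, normalized to ACTB, GAPDH, POLR2A.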

[9] = read-out: Lipase C (LIPC), LIPC (gene 3990); experiment: LTEA_HepaRG_LIPC: Life Technologies and Expression Analysis (LTEA) Assay for Lipase C (LIPC) using HepaRG (AID 2283514)
Procedure, shortened: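 Differentiated human HepaRG cells in serum-free induction medium were exposed in duplicate for 48 h to eight concentrations (top 100 uM, half-log steps, 0.5% DMSO). LIPC mRNA was quantified by TaqMan qRT-PCR, normalized to ACTB, GAPDH and POLR2A, with bidirectional fitting versus DMSO.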

[10] = read-out: MicroRNA 122 (MIR122), gene 406906; experiment: LTEA_HepaRG_MIR122: Life Technologies and Expression Analysis (LTEA) Assay for MicroRNA 122 (MIR122) using HepaRG (AID 2283516); also: the transcript read is the microRNA miR-122
Procedure, shortened: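 Differentiated human HepaRG cells were exposed 48 h in serum-free induction medium to eight half-log concentrations (top 100 uM, 0.5% DMSO). Transcript level was measured by TaqMan qRT-PCR, normalized to ACTB, GAPDH and POLR2A, and fitted bidirectionally versus DMSO.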

[11] = read-out: matrix metalloproteinase-10 (MMP10), MMP10 (gene 4319); experiment: LTEA_HepaRG_MMP10: Life Technologies and Expression Analysis (LTEA) Assay for matrix metalloproteinase-10 (MMP10) using HepaRG (AID 2283517)
Procedure, shortened: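 HepaRG, collagen I, ~100,000 cells/well; serum-free induction medium; 48 h exposure, duplicate, 8-pt half-log to 100 uM, 0.5% DMSO. Readout: TaqMan qRT-PCR, normalized to ACTB/GAPDH/POLR2A; bidirectional fit vs DMSO.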

[12] = read-out: MYC, MYC (gene 4609); experiment: LTEA_HepaRG_MYC: Life Technologies and Expression Analysis (LTEA) Assay for MYC using HepaRG (AID 2283518)
Procedure, shortened: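 qRT-PCR read-out of MYC transcript (Fluidigm TaqMan, housekeeping-normalized) after 48 h chemical exposure of HepaRG cells; eight concentrations, top 100 uM, half-log steps. Bidirectional curve fitting against 0.5% DMSO vehicle baseline.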

[13] = read-out: Paternally Expressed 10 (PEG10), PEG10 (gene 23089); experiment: LTEA_HepaRG_PEG10: Life Technologies and Expression Analysis (LTEA) Assay for Paternally Expressed 10 (PEG10) using HepaRG (AID 2283520)
Procedure, shortened: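 Differentiated HepaRG cells, plated 48 h then switched to serum-free induction medium, were exposed in duplicate for 48 h to eight half-log concentrations topping at 100 uM in 0.5% DMSO. PEG10 mRNA was quantified by TaqMan qRT-PCR, normalised to ACTB, GAPDH and POLR2A.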

[14] = read-out: Nuclear factor NF-kappa-B p105 subunit (Homo sapiens) (UniProt P19838); experiment: LTEA_HepaRG_NFKB1: Life Technologies and Expression Analysis (LTEA) Assay for Nuclear Factor Kappa B Subunit 1 (NFKB1) using HepaRG (AID 2283521)
Procedure, shortened: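 Differentiated human HepaRG cells were exposed for 48 h in serum-free induction medium to eight concentrations (top 100 uM, half-log steps, 0.5% DMSO), in duplicate. NFKB1 mRNA was measured by TaqMan qRT-PCR, normalized to ACTB/GAPDH/POLR2A, and fitted bidirectionally against DMSO.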

[15] = read-out: Protein phosphatase 2A (PPP2R4), PTPA (gene 5524); experiment: LTEA_HepaRG_PPP2R4: Life Technologies and Expression Analysis (LTEA) Assay for Protein phosphatase 2A (PPP2R4) using HepaRG (AID 2283522)
Procedure, shortened: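 Differentiated HepaRG cells in serum-free induction medium were exposed in duplicate for 48 h to eight concentrations, top 100 uM with half-log dilutions, in 0.5% DMSO. PPP2R4 mRNA was quantified by TaqMan qRT-PCR, normalized to ACTB, GAPDH and POLR2A.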

[16] = read-out: Phosphatase and tensin (PTEN), PTEN (gene 5728); experiment: LTEA_HepaRG_PTEN: Life Technologies and Expression Analysis (LTEA) Assay for Phosphatase and tensin (PTEN) using HepaRG (AID 2283523)
Procedure, shortened: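 Differentiated human HepaRG cells, plated 48 h then switched to serum-free induction medium, were exposed in duplicate for 48 h to eight half-log concentrations up to 100 uM in 0.5% DMSO. PTEN mRNA measured by TaqMan qRT-PCR, normalized to ACTB/GAPDH/POLR2A, bidirectional fit versus DMSO.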

[17] = read-out: solute carrier (SLC22A1), SLC22A1 (gene 6580); experiment: LTEA_HepaRG_SLC22A1: Life Technologies and Expression Analysis (LTEA) Assay for solute carrier (SLC22A1) using HepaRG (AID 2283524)
Procedure, shortened: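 Human HepaRG cells were plated 48 h, switched to serum-free induction medium, then exposed in duplicate for 48 h to 8-point half-log series from 100 uM in 0.5% DMSO. SLC22A1 mRNA measured by qRT-PCR, normalized to ACTB/GAPDH/POLR2A, fitted bidirectionally versus DMSO.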

[18] = read-out: Lipoprotein lipase (LPL), LPL (gene 4023); experiment: LTEA_HepaRG_LPL: Life Technologies and Expression Analysis (LTEA) Assay for Lipoprotein lipase (LPL) using HepaRG (AID 2283515)
Procedure, shortened: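 Differentiated human HepaRG cells in serum-free induction medium were exposed in duplicate for 48 h to eight half-log concentrations (top 100 uM) in 0.5% DMSO. LPL mRNA was quantified by TaqMan qRT-PCR, normalized to ACTB, GAPDH and POLR2A.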

[19] = read-out: matrix metalloproteinase-3 (MMP3), MMP3 (gene 4314); experiment: LTEA_HepaRG_MMP3: Life Technologies and Expression Analysis (LTEA) Assay for matrix metalloproteinase-3 (MMP3) using HepaRG (AID 2283519)
Procedure, shortened: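 Differentiated human HepaRG cells, plated 48 h on collagen I, were exposed in duplicate for 48 h in serum-free induction medium to eight half-log concentrations up to 100 uM in 0.5% DMSO. MMP3 mRNA was quantified by TaqMan qRT-PCR, normalised to ACTB, GAPDH and POLR2A.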

[20] = read-out: Interleukin 6 (IL6), IL6 (gene 3569); experiment: LTEA_HepaRG_IL6: Life Technologies and Expression Analysis (LTEA) Assay for Interleukin 6 (IL6) using HepaRG (AID 2283509)
Procedure, shortened: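 Differentiated human HepaRG cells, plated 48 h then switched to serum-free induction medium, were exposed in duplicate for 48 h to eight half-log concentrations up to 100 uM in 0.5% DMSO. IL6 mRNA measured by qRT-PCR, normalized to ACTB/GAPDH/POLR2A.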

Measured: AC50

Chain of Nuclear factor NF-kappa-B p105 subunit (Homo sapiens) (P19838 whole entry, looked up): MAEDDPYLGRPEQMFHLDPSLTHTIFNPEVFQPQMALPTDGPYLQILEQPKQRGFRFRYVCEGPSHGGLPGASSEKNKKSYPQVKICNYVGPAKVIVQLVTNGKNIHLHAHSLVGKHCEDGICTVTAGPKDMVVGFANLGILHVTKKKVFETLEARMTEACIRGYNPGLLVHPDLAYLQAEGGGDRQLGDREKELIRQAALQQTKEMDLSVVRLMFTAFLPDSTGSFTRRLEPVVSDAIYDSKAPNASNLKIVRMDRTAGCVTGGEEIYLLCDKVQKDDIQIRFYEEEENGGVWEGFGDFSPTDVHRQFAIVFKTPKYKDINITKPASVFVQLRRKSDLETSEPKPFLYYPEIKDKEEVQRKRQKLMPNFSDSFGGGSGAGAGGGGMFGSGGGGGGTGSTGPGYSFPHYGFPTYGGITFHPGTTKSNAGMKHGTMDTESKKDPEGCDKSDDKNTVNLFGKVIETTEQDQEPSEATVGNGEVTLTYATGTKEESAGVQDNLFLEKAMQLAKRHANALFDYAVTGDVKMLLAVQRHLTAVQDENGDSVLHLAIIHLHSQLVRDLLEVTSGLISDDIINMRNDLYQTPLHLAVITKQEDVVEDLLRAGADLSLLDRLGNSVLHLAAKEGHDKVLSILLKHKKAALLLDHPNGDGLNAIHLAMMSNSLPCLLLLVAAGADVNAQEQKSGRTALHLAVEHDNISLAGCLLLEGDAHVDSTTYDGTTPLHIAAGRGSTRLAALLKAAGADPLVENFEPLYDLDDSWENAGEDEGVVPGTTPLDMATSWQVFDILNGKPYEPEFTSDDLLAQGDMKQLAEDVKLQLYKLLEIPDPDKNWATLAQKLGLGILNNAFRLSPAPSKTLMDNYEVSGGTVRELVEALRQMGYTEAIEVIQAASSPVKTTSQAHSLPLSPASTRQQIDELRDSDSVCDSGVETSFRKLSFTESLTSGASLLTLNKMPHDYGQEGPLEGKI

CN(C)c1ccc(Cc2ccc(N(C)C)cc2)cc1
active: [2] 79.2 µM | [7] 40.8 µM | [9] 80.1 µM | [10] 50 µM | [13] 37.3 µM
not listed: [18] | [19] | [20]
inactive: all other assays above

COC(=O)c1c(Cl)c(Cl)c(C(=O)OC)c(Cl)c1Cl
not listed: [5] | [20]
inactive: all other assays above

COCCOc1cc2cc(C(=O)NC3CCN(C(C)C)CC3)n(CC(=O)Nc3ccc(Cl)cn3)c2cn1
active: [2] 13.8 µM | [4] 45 µM | [5] 10.6 µM | [7] 7.89 µM | [9] 45 µM | [10] 45 µM | [13] 45 µM | [16] 45 µM | [17] 62.1 µM
not listed: [1] | [18]
inactive: all other assays above

CCC(C)(C)C(=O)O[C@H]1C[C@@H](C)C=C2C=C[C@H](C)[C@H](CC[C@@H]3C[C@@H](O)CC(=O)O3)[C@H]21
not listed: [14] | [18] | [19] | [20]
inactive: all other assays above

CCCN(C1CCN(C(=O)C2CCNCC2)CC1)[C@@H]1CCc2ccc(OC)cc2C1
active: [2] 50 µM | [3] 77.4 µM | [4] 69.5 µM | [20] 84.2 µM | [5] 50 µM | [7] 13.6 µM | [9] 69.6 µM | [10] 80 µM | [12] 89.5 µM | [13] 60.2 µM | [14] 0.304 µM | [17] 83 µM
inactive: [6] | [8] | [18] | [11] | [15] | [16]

O=C(OC[C@H]1O[C@@H](OC(=O)c2cc(O)c(O)c(OC(=O)c3cc(O)c(O)c(O)c3)c2)[C@H](OC(=O)c2cc(O)c(O)c(OC(=O)c3cc(O)c(O)c(O)c3)c2)[C@@H](OC(=O)c2cc(O)c(O)c(OC(=O)c3cc(O)c(O)c(O)c3)c2)[C@@H]1OC(=O)c1cc(O)c(O)c(OC(=O)c2cc(O)c(O)c(O)c2)c1)c1cc(O)c(O)c(OC(=O)c2cc(O)c(O)c(O)c2)c1
active: [3] 6.76 µM | [4] 9.51 µM | [20] 10.5 µM | [5] 15.2 µM | [9] 8.46 µM | [10] 9.05 µM | [11] 9.49 µM | [12] 6.08 µM | [19] 15.2 µM | [13] 9.75 µM | [14] 8.67 µM | [15] 3.88 µM | [17] 15.2 µM
inactive: [2] | [6] | [7] | [8] | [16]

COC(=O)c1ccccc1O
not listed: [1] | [5] | [18]
inactive: all other assays above
